USP28 inh: inhibitors of human USP28 deubiquitinase; inhibition, % at 25 µM; Ubiquitin carboxyl-terminal hydrolase 28 (Homo sapiens), Q96RU2; hit rate 3% among 47,000; purified USP28, Ub-rhodamine cleavage fluorescence, 30 min; AID 1645857, 2021
USP30 block: inhibitors of human USP30 deubiquitinase; purified USP30, Ub-rhodamine cleavage fluorescence; inhibition, % at 25 µM; hit rate 5.3% among 47,000; Ubiquitin carboxyl-terminal hydrolase 30 (Homo sapiens), Q70CQ3
USP17 inh: inhibitors of human USP17 deubiquitinase | Ubiquitin carboxyl-terminal hydrolase 17-like protein 5 (Homo sapiens), A8MUK1 | purified USP17, Ub-rhodamine cleavage fluorescence, 3 h | inhibition, % at 50 µM | hit rate 6.5% among 47,000 | AID 1645855, 2021
USP10 inh: inhibitors of human USP10 deubiquitinase. AID 1645856, 2021. hit rate 1.1% among 47,000. purified USP10, Ub-rhodamine fluorescence, 60 min. inhibition, % at 20 µM. Ubiquitin carboxyl-terminal hydrolase 10 (Homo sapiens), Q14694
Target sequence (Q14694 whole entry, looked up): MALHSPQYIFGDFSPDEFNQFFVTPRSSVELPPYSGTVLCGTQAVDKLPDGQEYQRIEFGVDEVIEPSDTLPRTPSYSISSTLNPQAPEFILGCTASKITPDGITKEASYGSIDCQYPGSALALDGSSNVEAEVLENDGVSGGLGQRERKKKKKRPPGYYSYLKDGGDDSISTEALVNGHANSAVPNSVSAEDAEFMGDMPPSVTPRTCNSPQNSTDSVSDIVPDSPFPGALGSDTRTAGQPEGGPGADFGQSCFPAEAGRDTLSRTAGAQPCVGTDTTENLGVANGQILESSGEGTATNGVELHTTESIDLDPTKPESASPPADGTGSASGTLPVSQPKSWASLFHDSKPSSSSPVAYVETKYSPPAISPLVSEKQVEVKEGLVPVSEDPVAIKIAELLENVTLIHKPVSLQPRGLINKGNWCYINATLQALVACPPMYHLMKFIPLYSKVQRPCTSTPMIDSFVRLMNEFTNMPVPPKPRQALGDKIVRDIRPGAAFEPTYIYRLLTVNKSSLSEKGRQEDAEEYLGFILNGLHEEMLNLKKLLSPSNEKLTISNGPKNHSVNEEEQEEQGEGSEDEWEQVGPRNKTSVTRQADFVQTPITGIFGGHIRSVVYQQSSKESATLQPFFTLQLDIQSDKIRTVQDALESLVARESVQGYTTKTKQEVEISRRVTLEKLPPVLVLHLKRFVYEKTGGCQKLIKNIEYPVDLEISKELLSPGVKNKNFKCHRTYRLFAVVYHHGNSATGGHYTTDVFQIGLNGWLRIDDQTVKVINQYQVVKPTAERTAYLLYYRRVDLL
USP8 inh: inhibitors of human USP8 deubiquitinase; Ubiquitin carboxyl-terminal hydrolase 8 (Homo sapiens), P40818; inhibition, % at 20 µM; purified USP8, Ub-rhodamine cleavage fluorescence, 30 min; hit rate 4.2% among 47,000; AID 1645853, 2021
USP7 block: inhibitors of human USP7 deubiquitinase | Ubiquitin carboxyl-terminal hydrolase 7 (Homo sapiens), Q93009 | purified USP7, Ub-rhodamine cleavage fluorescence | inhibition, % at 20 µM | hit rate 0.3% among 47,000 | AID 1645854, 2021
The depositor's hits bear a star; . = not tested or not shown. Only some compounds are listed: those with a hit (about 13% of all), similar ones and a draw of the others. Rule as the data show it: active = inhibition above about 30%; inactive = the rest.

SMILES | USP28 inh | USP30 block | USP17 inh | USP10 inh | USP8 inh | USP7 block
Cc1nc(-c2ccccc2)sc1C(=O)Nc1ccc2c(c1)OCCO2 | 49.5* | 17.0 | 10.5 | 9.0 | 8.5 | -2.2
Cc1nn(-c2ccc(F)cc2)c(C)c1S(=O)(=O)N1CCC2(CC1)OCCO2 | 4.4 | 10.5 | 3.3 | -0.5 | 0.7 | 4.1
O=C(Cn1c(=O)n(-c2ccccc2)c(=O)c2oc3ccccc3c21)N1CCCCC1 | -5.1 | -14.8 | -4.9 | 0.4 | -1.5 | -9.9
CCC(C)[C@H](NC(=O)N1CCn2c1nc1ccccc12)C(=O)NCCc1ccccc1 (some centres undefined) | 24.8 | 30.0* | 35.5* | -0.4 | 7.1 | -4.1
O=C(c1ccc2ncsc2c1)N1CCCC(c2nc3ccccc3[nH]2)C1 (centres undefined) | 17.9 | -0.2 | 7.1 | -0.2 | -0.2 | 2.2
COc1ccccc1CNC(=O)CSc1nc2ccccc2c(=O)n1-c1ccccc1OC | -29.0 | 14.5 | 6.5 | 4.3 | -2.5 | -4.7
O=C(Cc1ccc(Cl)c(Cl)c1)Nc1cccc2ncccc12 | 2.4 | -143.3 | 27.3 | -14.3 | 0.7 | -14.5
Cn1cnc(S(=O)(=O)N2CCCCC2c2nc3ccccc3[nH]2)c1 (centres undefined) | -8.6 | -36.2 | -6.0 | -2.8 | -116.8 | -4.1
COc1ccc(-c2nsc(NC(=O)Cc3cccc4ccccc34)n2)cc1OC | 32.7* | -57.1 | 0.2 | -9.4 | 4.0 | 3.5
CC1=C(c2ccc(F)cc2)S(=O)(=O)NC1=NCC(=O)Nc1cccc(F)c1 | 16.5 | 57.8* | 40.7* | 0.9 | 7.3 | 10.3
CN1[C@@H](CCC(=O)N2CCC(O)CC2)CNC(=O)[C@@H]2[C@H]1CCN2Cc1cccc(OC(F)(F)F)c1 | 2.9 | -31.4 | -76.2 | -1.5 | 35.5* | -21.7
CCCCN1CCN(c2ccc3c(c2)CCC3)C1=O | 7.7 | -1.4 | 3.7 | 1.6 | 6.0 | -3.6
CCc1cnc(N2C[C@H]3C[C@H](C(=O)N4CCN(C)CC4)[C@@H](C2)O3)nc1 | 20.4 | 17.8 | 1.5 | 3.0 | -12.4 | 4.0
Cc1ccc(F)c2c(=O)c3c([nH]c12)CCN(CC(=O)Nc1cccc(F)c1)C3 | -19.3 | -29.5 | 21.1 | -6.0 | -16.1 | -119.9
Fc1ccccc1N1CCN(c2ncc3c(n2)CCN(Cc2ccccn2)C3)CC1 | 5.7 | 17.2 | 50.6* | -2.6 | -17.7 | -8.1
COc1cc(C(=O)OC2CCOC2=O)ccc1OCc1ccccc1 (centres undefined) | 8.6 | 1.0 | -1.1 | 0.0 | 0.9 | -16.9
COc1ccc(C(=O)Nc2ccc(C(=O)OCc3cc(=O)n4ccsc4n3)cc2)cc1 | . | . | 38.1* | 1.5 | 7.6 | 9.9
C=C(C)[C@@H]1CC[C@]2(C)[C@H](CC[C@@H]3[C@@H](C(C)(O)CCC=C(C)C)CC[C@]32C)[C@@]1(C)CCC(=O)O (some centres undefined) | 69.4* | 93.4* | 98.9* | 92.9* | 91.3* | 85.2*
COc1c(C)c(OC(=O)c2c(C)c(C)c(OC(=O)c3c(C)c(C)c(O)c(C)c3O)c(C)c2OC)c(C)c(C)c1C(=O)O | 70.3* | 53.7* | 51.4* | 66.0* | 9.0 | 5.3
COc1cccc(NS(=O)(=O)c2cc(-c3[nH]ncc3C(=O)N3CCCC3)oc2C)c1 | 11.0 | -20.1 | 1.1 | 7.7 | 6.4 | -43.0
CN(C)c1cc(-n2cnc(C(=O)NCc3ccccc3Cl)c2)ncn1 | 10.0 | 27.9 | 52.1* | 0.4 | -2.0 | -0.8
O=C(CCC(=O)c1ccc(F)cc1)Nc1cccc(S(=O)(=O)Nc2cccc(Cl)c2)c1 | -68.1 | -1.5 | -2.5 | 32.1* | -19.8 | -9.1
O=C(CSc1cn(Cc2cccc(F)c2)c2ccccc12)Nc1ccccc1C(F)(F)F | 12.8 | 17.9 | 11.0 | 11.5 | -10.9 | 5.4
COc1ccccc1-n1cc(C(=O)c2cc(F)ccc2O)cc(C(C)=O)c1=O | -112.9 | -276.0 | -30.3 | -9.3 | 32.9* | -32.1
O=C(Nc1nc2c(s1)CN(C(=O)c1cc(-c3ccco3)on1)CC2)C1CCCO1 (centres undefined) | 20.2 | -136.0 | 33.3* | -1.6 | 58.9* | -35.4
